Screens (PubChem)
A selection: hits, their analogues and other compounds. The true share with any hit is near 19%.
IL1B secr inh = qHTS for Inhibitors of Inflammasome Signaling: IL-1-beta AlphaLISA Primary Screen; actives 4.7% (n = 360,000); activity change, % at 57.5 µM; THP-1 LPS/ATP IL-1B secretion, AlphaLISA, 16 h; stronger effect = lower value; AID 743279, 2014; in the data active = activity change below about -50%; inconclusive = mostly about -30% to -49%
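Secreted IL-1B measured by AlphaLISA bead assay after 16 h compound exposure of THP-1 cells; compounds (final up to 57.5 uM) added 1 h before LPS (250 ng/mL) and ATP (1.25 mM) stimulation; lower signal means less secretion.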
DT40 TDP1 no CPT = qHTS for Inhibitors of human tyrosyl-DNA phosphodiesterase 1 (TDP1): qHTS in cells in absence of CPT; DT40 Tdp1-/- hTDP1 cells, no CPT, ATP luminescence, 48 h; Potency, µM (top dose mostly 46.2 µM), hits mostly inhibitors; actives 15% (n = 420,000); AID 686978, 2013; note: nearly all actives have a fitted effect of over 55% in size
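A cellular qHTS used chicken DT40 cells lacking endogenous Tdp1 but carrying stably transfected human TDP1. Compounds were applied without camptothecin, and cell growth kinetics were judged by ATP-dependent luminescence after ≥48 hr.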
HT1080 IDH1KD tx = qHTS for induction of synthetic lethality in tumor cells producing 2HG: qHTS for the HT-1080-IDH1KD cell line. Potency, µM (highest dose often 46.1 µM), hits mostly cytotoxic. HT-1080 IDH1 knockdown viability, ATP luminescence, 48 h. actives 2% (n = 360,000)
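Luminescent ATP read-out (CellTiter-Glo, 10 min at room temperature) after 48 h compound exposure at 37 °C gave viability of IDH1-knockdown HT-1080 cells. Activity was normalised to DMSO and cell-free wells, then fitted as concentration-response curves.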
HT1080-NT tox = qHTS for induction of synthetic lethality in tumor cells producing 2HG: qHTS for the HT-1080-NT fibrosarcoma cell line | AID 686970, 2013 | Potency, µM (titrated, usually from 46.1 µM), hits mostly cytotoxic | actives 1.6% (n = 360,000) | HT-1080-NT fibrosarcoma viability, CellTiter-Glo ATP luminescence, 48 h;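 note: NT is the 2HG producing partner of a matched IDH1 knockdown line; nearly all actives have a fitted effect of over 55% in size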
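HT-1080-NT; 750 cells/well; 5% FBS RPMI; 48 h compound, 37 degrees C; CellTiter-Glo luminescence; curve fitting and curve-class assignment.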
TDP1 cell CPT = qHTS for Inhibitors of human tyrosyl-DNA phosphodiesterase 1 (TDP1): qHTS in cells in presence of CPT | actives 12% (n = 420,000) | chicken DT40 Tdp1-/-;hTDP1 cells + 20 nM CPT, ATP luminescence, 48 h | AID 686979, 2013 | Potency, µM (highest dose often 46.2 µM), actives largely listed as inhibitors; note: nearly all actives have a fitted effect of over 55% in size
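Cell growth measured by CellTiter-Glo luminescence after a minimum 48 h, 37 C compound exposure with 20 nM CPT in Tdp1-knockout DT40 cells stably expressing hTDP1, seeded 400/well; qHTS titration format.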
Numbers stand for hits; . = inactive; ? = inconclusive; / = no result shown; [ ] = remark or other dose. Unless noted, calls come from the whole dose curve; as a rule, active = well fitted curve in the direction sought with a large enough effect; inconclusive = small, poorly fitted or top-dose-only effect, or another doubt; inactive = no such curve, though single readings can be large; an effect the other way counts as inactive or inconclusive.

SMILES	IL1B secr inh	DT40 TDP1 no CPT	HT1080 IDH1KD tx	HT1080-NT tox	TDP1 cell CPT
CCOc1ccc(OCC)c(NC(=O)C2CCCN(S(=O)(=O)c3c(C)n[nH]c3C)C2)c1 (configuration not stated)	.	.	.	.	.
COc1cc([N+](=O)[O-])ccc1N/C=C/C(=O)c1cccs1	.	?	?	.[9.24 µM]	?
Cc1ccc(C)c(N2CC(C(=O)O)CC2=O)c1 (configuration not stated)	.	.	.	.	.
COc1ccc(/C=C/C(=O)c2cc(C(=O)/C=C/c3ccc(OC)cc3)c(O)cc2O)cc1	/	11µM	.	.	?
O=C(NCc1ccc2c(c1)OCO2)c1ccc2c(c1)N(Cc1ccc(F)cc1)C(=O)c1ccccc1S2=O (configuration not stated)	/	.	/	/	.
COc1ccc(C=O)cc1Oc1nc(Cl)ncc1F	.	?	.	.	?
CCOC(=O)c1[nH]cc(-c2ccccc2)c1N1CCOCC1	.	29µM	.	.	16µM
Cn1c(=O)c2[nH]c(CCc3ccncc3)nc2n(C)c1=O	.	.	.	.	.
CCOC(=O)c1c(C)[nH]c(CCC(=O)NCc2ccccc2Cl)c1C	/	21µM	/	/	?
CCCCCCCCC(=O)N/N=C/c1cccc(Br)c1	-60	.	.	.	.
COc1ccc(C(=O)N2CCC(c3ccncc3)CC2)cc1OC	/	.	/	/	.
Cc1cccc(OCC(=O)Nc2ccc3nc(SCc4ccccc4)sc3c2)c1	/	.	/	/	.
COc1ccc(NC(=O)Cc2c(F)cccc2Cl)cc1	.	.	.	.	.
O=S(=O)(c1ccccc1)c1nc(-c2ccccc2Cl)oc1NCCCN1CCOCC1	-67	23µM	.	.	?
CCCCNc1nc2sc3c(c2c(=O)n1-c1cccc(Cl)c1)CCN(C)C3	.	16µM	.	.	21µM
c1coc(-c2nn3c(-c4ccco4)nnc3s2)c1	.	.	.	.	.
Cc1ccc(S(=O)(=O)N2CCC(=O)N(C(COCc3ccc(Cl)cc3)Cc3ccccc3)CC2)cc1 (configuration not stated)	.	16.4µM	.	.	?
O=C(Nc1ccccc1Cl)c1ccc(Cl)cc1Cl	.	.	.	.	.
CCNC(=O)c1cc2c(c(-c3cccc(-c4ccccc4F)c3)n1)[C@@H](CCO)N(C(=O)CC)C2	.	?	.	.	?
Cc1ccc(OCCCC(=O)Nc2ccc(Br)cc2)cc1	.	.	.	.	?
CCN1CCN(C(=O)Cn2ncc3c4ccccc4n(Cc4c(C)cc(C)cc4C)c3c2=O)CC1	/	16µM	/	/	?
CCOC(=O)[C@@H]1[C@H]2COc3ccccc3[C@@H]2N2C(=O)N(c3cccc(Cl)c3)C(=O)[C@@]12C	.	16.4µM	.	.	?
COc1cc(C(=O)C(=O)c2cc(OC)c(O)c(OC)c2)cc(OC)c1O	.	.	.	.	.
C/C(N)=C(/C#N)C(=O)COC(=O)c1cc(-c2ccc(Br)cc2)nc2ccccc12	?	9.2µM	?	?	15µM
COc1ccccc1NC(=O)COc1cccc2c1CCNC2=O	.	6.5µM	.	.	10µM
SMILES	IL1B secr inh	DT40 TDP1 no CPT	HT1080 IDH1KD tx	HT1080-NT tox	TDP1 cell CPT
COc1cc(OC)cc(C(=O)Nn2cc(C(=O)Nc3ccccc3F)c3ccccc3c2=O)c1	.	?	.	.	23.1µM
COc1ccc(-c2nc3c(Cl)cc(C(F)(F)F)cn3c2Cc2cccc(F)c2)cc1OC	?	18µM	.	.	23µM
CCCc1nc(SCC(=O)Nc2nnc(CC)s2)c2c(=O)n(C)c(=O)n(C)c2n1	.	3.3µM	.	.	6.5µM
Cc1cccc(OCCCN2C(=O)C(=O)c3cc(C)ccc32)c1	.	0.92µM	.	.	1.6µM
CCOc1cc(/C=N/O)ccc1OCc1ccc([N+](=O)[O-])cc1	.	.	.	.	?
COc1ccc([C@@H]2Sc3cc(OC)ccc3N(CCN(C(C)C)C(C)C)C(=O)[C@H]2OC(C)=O)cc1	.	?	.	.	21µM
COc1ccc(N2C(N)=NC(N)=NC23CCCC3)cc1	.	1.5µM	.	.	?
CCN(CC)/C(Sc1ccccc1)=C(/C(Cl)=C(Cl)Cl)[N+](=O)[O-]	.	?	.	.	20.6µM
Cn1nc(-c2ccc(OCC(=O)Nc3ccccc3)cc2)c2ccccc2c1=O	.	26µM	.	.	23µM
C=Cc1ccc(Cn2nc(-c3ccccc3)ccc2=O)cc1	.	.	.	.	?
COc1ccc(CNC(=O)/C=C/[C@H]2O[C@@H](n3cc(C)c(=O)[nH]c3=O)C[C@@H]2O)cc1	.	.	.	.	.
CCOc1ccc(C(=O)C(C)OC(=O)C2CCN(c3ccc(C(F)(F)F)cn3)CC2)cc1 (configuration not stated)	.	23µM	.	.	16µM
CCOC(=O)c1ccc(NC(=O)CCc2c(C)nc3ncnn3c2C)cc1	.	.	.	.	.
CCOC(=O)N1C(=O)[C@@](CC)(c2ccccc2)N1C(=O)OCC	/	13µM	.	.	8.2µM
Cc1cccc(-n2ncc3c2CCCC3NC(=O)Cc2c(C)noc2C)c1C (configuration not stated)	.	?	.	.	?
CCC1CCCCN1C(=O)CCCOc1ccccc1 (configuration not stated)	.	?	.	.	23µM
O=C(NCCc1ccccc1)Nc1cccc(Cl)c1	.	?	.	.	16µM
COc1ccccc1CNc1nc(NCCN2CCNC2=O)c2sccc2n1	.	?	.	.	18.4µM
CC(=O)Nc1ccc(CN2C(=O)C(C)(C)ON=C2c2ccc(NC(C)=O)cc2)cc1	.	.	.	.	.
O=C(/C=C/c1ccc(OC(F)F)cc1)OCC(=O)N1CCN(C(=O)c2ccco2)CC1	.	?	.	.	?
O=C(Nc1cccc(-c2nc3ccccc3s2)c1)c1cc(=O)c2ccccc2o1	.	2.1µM	.	.	?
